About 1,500 (3.8%) of roughly 39,000 compounds were called active. The sample holds actives, similar compounds and a random draw of the others, so the mix is not that of the screen.

The experiment has as its system HSkMC (human skeletal muscle cells). The experiment is described as follows: cytotoxicity call (relative viability < 0.9). The conditions noted are these: 10 µM.
As to `C[C@H]1CN([C@@H](C)CO)C(=O)Cc2cc(NC(=O)C3CC3)ccc2O[C@H]1CN(C)S(=O)(=O)c1ccc(F)cc1`, the cytotoxicity call is “inactive”.
As for `C[C@H]1CCCCO[C@@H](CN(C)Cc2ccc(C(F)(F)F)cc2)[C@@H](C)CN([C@@H](C)CO)C(=O)c2cc(NC(=O)Nc3ccc4c(c3)OCO4)ccc2O1`, the entry is “inactive”; as for `C[C@@H]1CN([C@@H](C)CO)C(=O)Cc2cc(NS(=O)(=O)c3ccc(Cl)cc3)ccc2O[C@H]1CN(C)Cc1ccc(C(F)(F)F)cc1`, “inactive”; as for `C[C@@H]1CCCCO[C@@H](CN(C)C(=O)Nc2ccc3c(c2)OCO3)[C@H](C)CN([C@H](C)CO)C(=O)c2cc(NC(=O)NC3CCCCC3)ccc2O1`, “inactive”.
As for `COCCOC(=O)N1C(=O)[C@@]2(c3cc(C#CCC(C(=O)OC)C(=O)OC)ccc31)[C@H](C(=O)N1CCc3cc(OC)c(OC)cc3C1)[C@H]1C(=O)O[C@H](c3ccccc3)[C@H](c3ccccc3)N1[C@@H]2c1ccccc1OCCO`, the cytotoxicity call is “inactive”.
With `CCOc1ccc2nc(C34CC5CC(CC(C5)C3)C4)ccc2c1`, the cytotoxicity call was “inactive”.
As for `Cc1noc(C)c1NC(=O)Nc1cccc2c1O[C@@H](CN(C)C(=O)Nc1cccc3ccccc13)[C@@H](C)CN([C@@H](C)CO)C2=O`, the entry is “inactive”; as for `C[C@@H]1CN([C@H](C)CO)C(=O)c2cc(NS(=O)(=O)c3ccc(Cl)cc3)ccc2O[C@@H](C)CCCCO[C@H]1CN(C)Cc1ccc(C(F)(F)F)cc1`, “active”.
As for `C[C@@H]1CN([C@@H](C)CO)C(=O)CCCn2cc(nn2)CO[C@@H]1CN(C)C(=O)Nc1cccc(C(F)(F)F)c1`, the entry is “inactive”; as for `C[C@H]1CN([C@@H](C)CO)C(=O)Cc2cc(NC(=O)Nc3cccc4ccccc34)ccc2O[C@H]1CN(C)C(=O)Nc1ccccc1`, “inactive”; as for `Cc1c(N)nc([C@H](CC(N)=O)NC[C@H](N)C(N)=O)nc1C(=O)N[C@H](C(=O)N[C@H](C)[C@@H](O)[C@H](C)C(=O)N[C@H](C(=O)NCCc1nc(-c2nc(C(=O)NCCCNCCCCN)cs2)cs1)[C@@H](C)O)[C@@H](O[C@@H]1O[C@@H](CO)[C@@H](O)[C@H](O)[C@@H]1O[C@@H]1O[C@H](CO)[C@@H](O)[C@H](OC(N)=O)[C@@H]1O)c1c[nH]cn1`, “active”.
As for `Cc1ccc(S(=O)(=O)Nc2ccc3c(c2)C(=O)N([C@H](C)CO)C[C@@H](C)[C@@H](CN(C)Cc2ccc(Cl)c(Cl)c2)O3)cc1`, the entry is “active”.
For the compound `C[C@H]1CN([C@@H](C)CO)C(=O)Cc2cc(NC(=O)Nc3cccc4ccccc34)ccc2O[C@H]1CN(C)Cc1ccc(C(F)(F)F)cc1`, the cytotoxicity call was “active”.
As for `C[C@@H]1CN([C@@H](C)CO)C(=O)c2cccc(NC(=O)CCCCCC(=O)Nc3ccccc3N)c2O[C@H]1CN(C)S(=O)(=O)c1cn(C)cn1`, the entry is “inactive”; as for `C[C@@H]1CCCCO[C@H](CN(C)C(=O)Nc2cccc3ccccc23)[C@@H](C)CN([C@H](C)CO)C(=O)c2cc(NC(=O)Nc3ccc(C(F)(F)F)cc3)ccc2O1`, “inactive”.
